# Measurements from PubChem BioAssay AID651871 (Sanford-Burnham Center for Chemical Genomics, 2012).
# Values joined by “and” are separate entries in the source; they are usually repeats but may differ in a detail not shown here. Equal values may be shown once.
# Test system: H9c2
# Assay: protection of cardiomyocytes from stress damage, SAR follow-up, cell-based, panel, H9c2 and HL-1, ATP luminescence, set 2 (AID 651871);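 also: cells exposed to stressor for 2 h before ATP readout; reference of the scale not given here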
# Conditions: H9c2/HL-1 cardiomyocytes, 2-deoxyglucose stress, with 2-deoxyglucose; run 1, at 79 µM (top of the series)
compound,measurement,value
CCOC(=O)c1cccc(NC(=O)CNC(=O)c2cc(-c3cc(OC)c(OC)c(OC)c3)nc3ccccc23)c1,activity (protection/inhibition),92.1%
COc1ccc2c(c1OC)C(=O)N1c3ccccc3C(=O)N(Cc3cccc(Cl)c3Cl)C21 (stereo not drawn),activity (protection/inhibition),80.3% and 69.7% and -3.54%
COc1ccc2nc(-c3cc(OC)c(OC)c(OC)c3)cc(C(=O)NCC(=O)Nc3ccc(C(C)=O)cc3)c2c1,activity (protection/inhibition),74.1%
